Laboratory results published in PubChem BioAssay (NCI).
This is part of a sample that, as a whole, favours compounds with a hit. Of some 83,000 tested, about 20% had one in any assay.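 The test compound was applied at a single concentration to cells in 96-well plates for 48 hours, and percent growth was recorded.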 Activity calls are given as the source filed them. Rule for the calls: active = growth percent below 10; inactive = the rest.

Legend:
Experiment in all cases: NCI-60 one-dose screen, 48 h (100 = growth as untreated, 0 = no growth, -100 = all killed)
Details in all cases: 10 µM unless noted
[1] = system: RPMI-8226 leukemia
[2] = system: OVCAR-8 ovarian
[3] = system: OVCAR-5 ovarian
[4] = system: OVCAR-4 ovarian
[5] = system: SK-OV-3 ovarian
[6] = system: IGROV1 ovarian
[7] = system: OVCAR-3 ovarian
[8] = system: HS 578T breast
[9] = system: NCI/ADR-RES ovarian
[10] = system: T-47D breast
[11] = system: BT-549 breast
[12] = system: MDA-MB-435 melanoma
[13] = system: SW-620 colon
[14] = system: MCF7 breast
[15] = system: HCT-116 colon
[16] = system: HCC-2998 colon
[17] = system: KM12 colon
[18] = system: SR leukemia

Measured: growth

C=CCc1cc(Cl)cc2c(OC(C)=O)c(C(C)=O)c(-c3ccccc3)nc12
inactive: [1] 97.4% | [2] 113% | [3] 111% | [4] 100% | [5] 99.9% | [6] 82.3% | [7] 107% | [8] 102% | [9] 119% | [10] 90.8% | [11] 116% | [12] 108% | [13] 107% | [14] 82.1% | [15] 105% | [16] 118% | [17] 99.5%

Cc1ccc2c(c1)ncn2-c1ncnc2c1CC(C)c1ccccc1N2C (configuration not stated)
inactive: [3] 54.8% | [4] 46.5% | [5] 29.6% | [6] 16.3% | [8] 20.2% | [9] 17.1% | [10] 24.4% | [12] 11.8% | [13] 22.9% | [14] 12.9% | [15] 10.1% | [16] 26.8% | [17] 10.5%
active: [1] -9.63% | [2] 8.64% | [7] 9.32% | [11] -6.44%

NC(=O)c1c(NC(=O)c2ccc3c(c2)OCO3)sc2c1CCC(=O)C2
active: [1] -34.9% | [2] -15.9% | [3] -49.8% | [4] -70.8% | [5] -11.7% | [6] -17.1% | [7] -47% | [9] -6.35% | [10] -39.7% | [11] -6.08% | [12] 2.97% | [13] -10.8% | [14] -7.93% | [15] -56.3% | [17] -20.6%
inactive: [8] 16.7% | [16] 12.5%

O=C(c1ccncc1)N1N=C(c2ccc(Cl)cc2)CC1c1c[nH]c2ccccc12 (configuration not stated)
inactive: [18] 57.5% | [2] 98.5% | [3] 105% | [5] 84.2% | [6] 79.3% | [7] 95.5% | [8] 101% | [9] 97% | [10] 74.8% | [11] 92.8% | [12] 99.9% | [13] 96% | [14] 70.2% | [15] 94.3% | [16] 105% | [17] 96.8%

COC(=O)CCCCCCN=Cc1c(O)c(O)c(C(C)C)c2cc(C)c(-c3c(C)cc4c(C(C)C)c(O)c(O)c(C=NCCCCCCC(=O)OC)c4c3O)c(O)c12
active: [14] 7.98% | [15] 8.17%
inactive: [1] 13.2% | [2] 18.6% | [3] 21.7% | [4] 27.7% | [5] 64.8% | [6] 29.3% | [7] 21.8% | [8] 20.2% | [9] 69.1% | [10] 20.6% | [11] 38.6% | [12] 17.2% | [13] 17.9% | [16] 32.6% | [17] 18.2%

Cc1ccc(Nc2ncnc3c2sc2ncccc23)cc1
inactive: [1] 105% | [2] 98.1% | [3] 101% | [4] 109% | [5] 101% | [6] 105% | [7] 109% | [8] 102% | [9] 98.8% | [10] 95.9% | [11] 111% | [12] 108% | [13] 99.8% | [14] 92.8% | [15] 106% | [16] 103% | [17] 105%

O=C(CN1CCN(c2cc3c(cc2F)c(=O)c(C(=O)O)cn3C2CC2)CC1)Nc1ccc(C(=O)/C=C/c2ccc(Cl)cc2)cc1
inactive: [1] 90.2% | [2] 98% | [3] 115% | [4] 95.4% | [5] 110% | [6] 121% | [7] 128% | [8] 108% | [9] 111% | [10] 106% | [11] 91.1% | [12] 101% | [13] 111% | [14] 91.7% | [15] 41.3% | [16] 103% | [17] 120%

CCC(=O)Oc1ccc2c(c1)CC[C@@H]1[C@@H]2CC[C@]2(C)C[C@H](OC(=O)CC)C[C@@H]12
inactive: [1] 67% | [2] 87.9% | [3] 98.4% | [4] 79% | [5] 56% | [6] 77.6% | [7] 68.8% | [8] 59.7% | [9] 54.2% | [10] 83.7% | [11] 60.1% | [13] 48.2% | [14] 68.5% | [15] 50.5% | [16] 85% | [17] 53.5%
active: [12] 0.38%

Cc1ccc(Cn2c(-c3nonc3N)nc3ccccc32)cc1
inactive: [1] 91% | [2] 88.3% | [3] 81.2% | [4] 87.1% | [5] 80.4% | [6] 67.2% | [7] 71.8% | [8] 72.9% | [9] 49.2% | [10] 74.6% | [11] 68.3% | [13] 28.4% | [14] 55.5% | [15] 58.2% | [16] 75.1% | [17] 31.6%
active: [12] -30.8%

COc1cc(C(=O)N2CCN(C(=O)c3ccco3)CC2)c(N)cc1OCc1ccccc1
active: [6] -5.4%
inactive: [1] 71.9% | [2] 99.8% | [3] 107% | [4] 92.9% | [5] 113% | [7] 105% | [8] 91.9% | [9] 102% | [10] 97.1% | [11] 105% | [12] 113% | [13] 105% | [14] 93.1% | [15] 93.3% | [16] 125% | [17] 103%

NCCSC(c1ccccc1)(c1ccccc1)c1ccccc1
inactive: [2] 25% | [3] 13.1% | [4] 33.6% | [5] 27.6% | [6] 22.2% | [8] 16.8% | [10] 25.6% | [11] 22.1% | [13] 19.1% | [17] 17.9%
active: [1] -24.7% | [7] 2.29% | [9] -21.9% | [12] -52.9% | [14] 2.6% | [15] 7.63% | [16] -41.7%

COC1=CC(c2ccc[nH]2)=N/C1=C\c1[nH]c(C)c(CCCn2cc(CCCCCCCCC[C@@H]3Cc4cc(O)ccc4C4CC[C@]5(C)[C@@H](O)CC[C@H]5C43)nn2)c1C (some centres not stated)
inactive: [18] 66.7% | [2] 70.4% | [3] 32% | [5] 84% | [6] 78.1% | [7] 63.2% | [8] 55.7% | [9] 69.5% | [10] 38.4% | [11] 67.6% | [12] 72.4% | [13] 44.8% | [14] 16.4% | [15] 37.3% | [16] 36.4% | [17] 16.2%

Cn1c(-c2nonc2NC(=O)c2ccc(F)cc2)nc2ccccc21
inactive: [1] 106% | [2] 96.6% | [3] 117% | [4] 114% | [5] 111% | [6] 104% | [7] 119% | [8] 110% | [9] 106% | [10] 96.5% | [11] 109% | [12] 107% | [13] 105% | [14] 89.1% | [15] 106% | [16] 100% | [17] 103%

NC(=O)c1c(NC(=O)c2ccc(OCC3CCCO3)cc2)sc2c1CCCC2 (configuration not stated)
inactive: [1] 83.7% | [2] 104% | [3] 101% | [4] 115% | [5] 119% | [7] 108% | [9] 97.1% | [10] 80.5% | [11] 101% | [12] 95.8% | [13] 110% | [14] 101% | [15] 90% | [16] 113% | [17] 66.9%
active: [6] -23.3% | [8] -24.5%

CCCCCCC[C@@H](O)CC(=O)N[C@H](CCCCN)C(=O)N[C@H](Cc1c[nH]c2ccccc12)C(=O)NC(CCCCN)C(=O)N[C@H](CC(C)C)C(=O)N[C@H](Cc1ccccc1)C(=O)N[C@H](CCCCN)C(=O)N[C@H](CCCCN)C(=O)N[C@H](CC(C)C)C(=O)N1CCCC1C(=O)N[C@H](CCCCN)C(=O)N[C@H](Cc1ccccc1)C(=O)N[C@H](CC(C)C)C(=O)N[C@H](Cc1c[nH]cn1)C(=O)N[C@H](CC(C)C)C(=O)N[C@H](C)C(=O)N[C@H](CCCCN)C(=O)N[C@H](CCCCN)C(=O)N[C@H](Cc1ccccc1)C(=O)O (some centres not stated)
active: [18] -13.1% | [2] -11.1% | [3] -63% | [5] -62.8% | [6] -29.4% | [7] -41.3% | [8] -42.4% | [9] -23.6% | [10] -39.9% | [11] -43% | [12] -38.7% | [13] -52.2% | [14] -23.8% | [15] -35.7% | [16] -49.2% | [17] -63%
